D2 PAM-1 – D2 dopamine receptor (human) potentiation. P14416. actives 0.34% (n = 340,000). HEK293 T-REx D2, calcium flux, EC20 dopamine potentiation. potentiation, % at 10 µM;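 active = potentiation over 3 SD above the plate norm, cut at about 30% in these data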
Target sequence (P14416 whole entry, looked up): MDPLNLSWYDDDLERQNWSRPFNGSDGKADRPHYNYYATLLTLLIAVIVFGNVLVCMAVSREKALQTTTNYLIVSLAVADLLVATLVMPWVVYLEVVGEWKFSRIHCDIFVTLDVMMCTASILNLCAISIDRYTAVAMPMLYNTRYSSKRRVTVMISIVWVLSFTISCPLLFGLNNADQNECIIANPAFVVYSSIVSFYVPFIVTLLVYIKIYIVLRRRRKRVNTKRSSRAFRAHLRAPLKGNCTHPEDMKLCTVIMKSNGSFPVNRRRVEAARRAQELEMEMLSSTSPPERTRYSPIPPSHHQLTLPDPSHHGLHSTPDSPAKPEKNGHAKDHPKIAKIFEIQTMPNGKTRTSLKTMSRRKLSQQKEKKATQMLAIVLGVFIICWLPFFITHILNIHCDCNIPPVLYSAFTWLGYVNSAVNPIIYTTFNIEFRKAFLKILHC
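Tetracycline-induced HEK293 T-REx cells force-coupled to calcium signalling expressed D2; compounds were pin-added after a 10 s baseline, read kinetically 180 s, then an EC20 dopamine challenge followed with a further 180 s calcium read.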
D2 ag-1 – agonists of human D2 dopamine receptor; P14416; HEK293 T-REx D2 cells, calcium flux agonist mode; activation, % at 2 µM; actives 0.53% (n = 340,000); AID 485358;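 active = activation over 3 SD above normal in the single-dose calcium agonist read, cut at about 30% in these data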
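Agonism is scored from calcium flux in a force-coupled, inducible HEK293 cell line expressing D2, read kinetically for 180 s after compound addition against dopamine controls.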
D2 ag-2 – agonists of human D2 dopamine receptor (beta-arrestin); DiscoveRx PathHunter D2 beta-arrestin, luminescence, 90 min; 100% = 57 uM dopamine signal; activation, % (test concentration not listed); actives 0.084% (n = 360,000); AID 624465; in the data active = activation above about 40%; inconclusive = between about 15% and that limit
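DiscoveRx PathHunter D2 beta-arrestin cells (2,100/well) attached overnight, then compound-stimulated 90 min at 37 C in HBSS/10 mM HEPES/0.1% Tween-20 buffer; beta-galactosidase complementation read by luminescence after 1 h at ambient temperature. Dopamine 57 uM final (EC100) as control.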
D2 antag – D2 dopamine receptor (human) antagonism; inhibition, % at 10 µM; HEK293 TREx D2 cells, calcium flux, dopamine EC80; actives 2% (n = 340,000); in the data active = inhibition above about 30%; inactive = below that, where a call was filed
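Tetracycline-induced HEK293 T-REx cells expressing D2 force-coupled to calcium signalling were dye-loaded, exposed to compound for 180 s, then challenged with an EC80 of dopamine; calcium flux was followed kinetically for a further 180 s.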
D2 PAM-2 – human D2 receptor positive allosteric modulation; DiscoveRx D2 beta-arrestin cells, luminescence, 90 min; 100% = 57 uM dopamine signal; AID 624464; actives 0.23% (n = 360,000); potentiation, % (concentration not given with the values); P14416; in the data active = potentiation above about 50%; inconclusive = mostly about 30% to 49%
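D2 cells co-treated with compound plus 50 nM dopamine (EC20) for 90 min at 37 deg C to detect potentiation. Beta-arrestin recruitment was read as enzyme-fragment luminescence after 1 h at ambient temperature. Full response was set by 57 uM dopamine.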
Hits are given with their value; n = inactive; u = inconclusive; x = not tested or not shown; ! = a repeat was not active. Rows were chosen to be rich in hits. Some 2.4% of all compounds tested hit in one or more screens of this group.

SMILES | D2 PAM-1 | D2 ag-1 | D2 ag-2 | D2 antag | D2 PAM-2
Nc1nc2c(s1)CCCCCCCCCC2 | n | n | n | n | n
CCOC(=O)c1sc2nc(CSc3ccccc3)nc(N3CCCN(C)CC3)c2c1C | n | n | n | 53.2 | n
O=C(Nc1ccc(S(=O)(=O)NC2=NCCCCC2)cc1)c1cccs1 | x | x | n | x | n
CCN(CC)S(=O)(=O)c1ccc(C(=O)N2CCN(CCN3C(=O)c4cccc5cccc(c45)C3=O)CC2)cc1 | n | n | x | n | x
Cc1cccc2sc(N(CCN(C)C)C(=O)/C=C/c3cccs3)nc12 | n | n | n | 31.6 | n
Cn1c(CCN2CCCCC2)nc2cc(NS(=O)(=O)c3ccccc3)ccc21 | n | n | n | 37.9 | n
COc1cc(/C=N\NC(=O)c2ccc(C)nc2)ccc1OC(=O)c1ccc2c(c1)OCO2 | x | n | n | n | n
Cc1ccc(NC(=O)c2ccc3c(O)c(S(=O)(=O)c4ccccc4)c(=O)[nH]c3c2)cc1Cl | n | n | x | x | x
O=C(O)C(Cc1ccccc1[N+](=O)[O-])N1C(=O)c2ccccc2C1=O (configuration not stated) | x | x | n | x | n
CN1CCN(C(=O)C2CCN(c3ncnc4c3nc3n4CCCCC3)CC2)CC1 | n | n | n | n | n
COc1cc(C)c(/C=C(\C#N)C(=O)Nc2ccc(C)cc2)cc1C(C)C | n | n | n | 75 | n
Cc1c(C(=O)N2CCCCCC2)nnn1-c1nonc1N | n | n | n | 40.8 | n
COc1ccc(-c2ccc3c(c2)S(=O)(=O)c2cccc(C(=O)N4CCN(C5CCCCC5)CC4)c2C3=O)cc1OC | x | x | u | x | 118
CCn1c(COc2ccccc2)nnc1SCC(=O)Nc1cc(OC)ccc1OC | x | x | n | x | n
N/C(=N\OC(=O)c1ccccc1Cl)c1cccnc1 | n | n | n | n | 96.3
COc1ccc(SCCN2CC[C@@H](C)CCC2=O)cc1 | n | n | n | n | n
CCOC(=O)Cn1nc(-c2ccccc2)c2ccccc2c1=O | n | n | n | n | n
COc1ccc(/C(N)=N/OC(=O)c2ccc3c(c2)OCO3)cc1 | n | n | u | n | 103.4
CCOc1ccc(S(=O)(=O)N2CCN(C(=O)c3cccn3C)CC2)cc1 | 31.4 | n | n | n | n
COCCn1cnc2c1c(=O)n(Cc1ccccc1C#N)c(=O)n2Cc1ccccc1 | 36 | n | n | n | n
O=C1CN(C(=O)COC(=O)c2cccs2)c2ccccc2N1 | n | n | n | n | n
COC(=O)c1ccccc1NC(=O)N1CCN(C/C=C/c2ccccc2)CC1 | n | n | n | 35 | n
Cc1ccc(NC(=O)CS(=O)(=O)c2cn(C)c3ccccc23)c(C)c1 | n | n | n | n | n
CCC12CCC3c4ccc(O)cc4CCC3C1CC(O)C2O (configuration not stated) | x | x | n | x | n
COc1ccc(Cl)cc1CN1CCN(c2nc(C)cc(C)c2C#N)CC1 | n | n | n | 41 | n
SMILES | D2 PAM-1 | D2 ag-1 | D2 ag-2 | D2 antag | D2 PAM-2
CCC(=O)N1CCc2cc(Br)cc(S(=O)(=O)CCC(=O)Nc3cccc(C)c3C)c21 | n | x | x | x | x
Cn1c(CCN2CCOCC2)nc2cc(NS(=O)(=O)c3ccccc3)ccc21 | n | n | n | n | n
CC(=O)c1ccccc1OCCCOc1cccc2cccnc12 | x | x | n | x | 76.7
Cc1ccc(NC(=O)Cn2c(=O)c3ccccc3n3nncc23)cc1 | n | n | x | x | x
CC[C@@]1(C(=O)OC)N[C@H](CN(C)C(=O)c2ccc(C(C)(C)C)cc2)[C@@H]2C(=O)N(Cc3ccccc3)C(=O)[C@@H]21 | x | x | n | x | n
O=C(CCc1nc2ccccc2c(=O)[nH]1)Nc1cc(Cl)ccc1N1CCCCC1 | n | n | n | 42.9 | n
Cc1nonc1NC(=O)CSc1nc(C2CCCCC2)nc2ccccc12 | n | n | n | 54 | n
CCCc1cc(=O)[nH]c(SCC(=O)NC(=O)NC2CCCC2)n1 | n | n | n | 32.1 | n
COc1ccc(C(=S)N2CCOCC2)cc1OC(=O)c1ccc([N+](=O)[O-])cc1 | n | n | n | n | n
COc1ccc(C(=O)O/N=C(\N)c2ccncc2)cc1OC | n | n | u | n | 85.2
CCCNC(=O)C1(C)CCN(Cc2ccc(-c3ccccc3)o2)C1 (configuration not stated) | x | x | n | x | n
CCOc1ccccc1NC(=O)Nc1cc(S(=O)(=O)N(C)C)ccc1C | x | x | n | x | n
CCN1CCN(S(=O)(=O)c2ccc(Cl)c(C(=O)NC3CC3)c2)CC1 | n | n | n | n | n
COC(=O)c1c(C(=O)OC)c2ccccn2c1C(=O)c1ccc([N+](=O)[O-])cc1 | x | x | n | x | n
COc1cc(/C=C2\SC(=O)N(CC(=O)Nc3ccccc3F)C2=O)cc(Cl)c1O | n | 41 | n | n | n
CCOC(=O)c1[nH]ncc1CN1CCCC(C(=O)c2cc(Cl)ccc2OC)C1 (configuration not stated) | n | n | n | 73 | n
Cc1cc(C)nc(Nc2n[nH]c(Cc3ccccc3)n2)n1 | n | 45 | x | n | x
COc1ccc(CNC(=O)Cn2c(SCC(=O)Nc3ccc(OC)cc3)nc3ccccc32)cc1 | n | n | x | x | x
Cc1ccccc1-c1nc(C#N)c(N2CCC(C)CC2)o1 | n | n | n | 30.7 | n
COCc1nnc(NC(=O)c2ccc(OC)cc2OC)s1 | 37.7 | n | n | 39.4 | n
Cc1cc(C)n(-c2nc3cc(Cl)ccc3nc2Nc2ccc(CC(=O)O)cc2)n1 | n | n | x | x | x
COc1ccccc1C(=O)NC1CC2CCC(C1)N2Cc1ccccc1 (configuration not stated) | n | n | n | 89.4 | n
O=C(N1CCN(c2ccccc2)CC1)C(F)(F)C(F)F | n | n | n | n | n
O=C(CC(=O)Nc1cccc(Cl)c1Cl)Nc1cccc(Cl)c1Cl | n | n | n | n | n
Cn1c(=O)cc(OCC(=O)NCCCN2CCN(c3cccc(Cl)c3)CC2)c2ccccc21 | n | 69 | n | 77 | n
SMILES | D2 PAM-1 | D2 ag-1 | D2 ag-2 | D2 antag | D2 PAM-2
CC1(C)Cc2cccc(C(=O)NC3CCN(Cc4ccccc4)CC3)c2O1 | n | n | n | 73 | n
CCN1CCN(c2ncnc3scc(-c4ccc(C)c(C)c4)c23)CC1 | n | n | n | n | n
CCCCn1nnc(NC(=O)c2ccc(-c3ccccc3[N+](=O)[O-])o2)n1 | n | n | n | 51.7 | n
CCOc1ccc(CCNC(=O)CN(C)S(=O)(=O)c2cccs2)cc1OCC | n | n | n | n | n
CC(=O)c1cccc(NC(=O)C2=CC(c3ccc4c(c3)OCO4)=NS(=O)(=O)N2C)c1 | n | n | n | 48 | n
Cc1ccc(-c2nc3ncccc3o2)cc1NC(=O)Cc1ccc(Cl)cc1 | 30.6 | n | n | n | n
O=S1(=O)CC(N2CCC(Cc3ccccc3)CC2)CN1C1CCCCC1 (configuration not stated) | x | x | n | x | n

Screening results: PubChem BioAssay, National Center for Advancing Translational Sciences (NCATS)
